The record followed here is PubChem BioAssay (NCATS).

A short description of test [1]: qHTS of pediatric cancer cell lines to identify multiple opportunities for drug repurposing: Primary screen for TC32 cells (AID 1347089). Further: nearly all actives have a fitted effect of over 60% in size. Further: potency means the concentration at half of the fitted maximal effect. The essentials: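 In the primary qHTS, MIPE compounds were tested at 11 concentrations (0.78 nM to 46 µM) and NPC compounds at 8 (0.59 nM to 46 µM) on TC32 cells for 48 h. CellTiter-Glo luminescence gave viability.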
Test [2] in a line: qHTS of pediatric cancer cell lines to identify multiple opportunities for drug repurposing: Primary screen for DAOY cells (AID 1347090). Further: nearly all actives have a fitted effect of over 55% in size. Further: potency means the concentration at half of the fitted maximal effect. The essentials: (§1)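 Cell viability, CellTiter-Glo luminescence; 500-1,000 cells/well, 8- or 11-point titration, 48 h compound exposure at 37 degrees C, 5% CO2. Controls: DMSO neutral, bortezomib 2.3 µM final as positive.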
On the technique in general: qHTS replaces the single test concentration by a dilution series.

The nature of test [3]: qHTS of pediatric cancer cell lines to identify multiple opportunities for drug repurposing: Primary screen for SJ-GBM2 cells (AID 1347091). Further: potency means the concentration at half of the fitted maximal effect. The essentials:
as §1

The nature of test [4]: qHTS of pediatric cancer cell lines to identify multiple opportunities for drug repurposing: Primary screen for SK-N-MC cells (AID 1347093). Further: potency means the concentration at half of the fitted maximal effect. The essentials: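 Metabolically active cells were quantified by ATP-dependent luminescence (CellTiter-Glo, 15 min at room temperature) following 48 h treatment. Cells had been plated at 500-1,000 per well and settled for 5 h beforehand.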

Test [5] can be described thus: qHTS of pediatric cancer cell lines to identify multiple opportunities for drug repurposing: Primary screen for BT-37 cells (AID 1347094). Further: potency means the concentration at half of the fitted maximal effect. The essentials:
(§2)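 Primary screen of approved and investigational compounds on cells in growth media at 37 degrees C, 5% CO2. MIPE set at 11-point and NPC set at 8-point dilutions; viability scored by ATP-based luminescence at 48 hours.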

A short description of test [6]: qHTS of pediatric cancer cell lines to identify multiple opportunities for drug repurposing: Primary screen for U-2 OS cells (AID 1347096). Further: nearly all actives have a fitted effect of over 50% in size. Further: potency means the concentration at half of the fitted maximal effect. The essentials: (§3)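 Cells (500-1,000/well) rested 5 h, then received compounds for 48 h; metabolically active cells were measured by CellTiter-Glo luminescence. Final concentrations spanned up to 46 µM (MIPE, 11-point) or 0.59 nM-46 µM (NPC, 8-point) in primary screens, 11-point in follow-ups.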

A short description of test [7]: qHTS of pediatric cancer cell lines to identify multiple opportunities for drug repurposing: Primary screen for Saos-2 cells (AID 1347097). Further: nearly all actives have a fitted effect of over 40% in size. Further: potency means the concentration at half of the fitted maximal effect. The essentials: as §2
Test [8] is described as follows: qHTS of pediatric cancer cell lines to identify multiple opportunities for drug repurposing: Primary screen for SK-N-SH cells (AID 1347098). Further: nearly all actives have a fitted effect of over 65% in size. Further: potency means the concentration at half of the fitted maximal effect. The essentials:
as §3

The nature of test [9]: qHTS of pediatric cancer cell lines to identify multiple opportunities for drug repurposing: Primary screen for NB1643 cells (AID 1347099). Further: nearly all actives have a fitted effect of over 50% in size. Further: potency means the concentration at half of the fitted maximal effect. The essentials:
as §2

The nature of test [10]: qHTS of pediatric cancer cell lines to identify multiple opportunities for drug repurposing: Primary screen for LAN-5 cells (AID 1347100). Further: potency means the concentration at half of the fitted maximal effect. The essentials: as §3
The nature of test [11]: qHTS of pediatric cancer cell lines to identify multiple opportunities for drug repurposing: Primary screen for BT-12 cells (AID 1347101). Further: nearly all actives have a fitted effect of over 25% in size. Further: potency means the concentration at half of the fitted maximal effect. The essentials:
as §3

The nature of test [12]: qHTS of pediatric cancer cell lines to identify multiple opportunities for drug repurposing: Primary screen for Rh18 cells (AID 1347102). Further: nearly all actives have a fitted effect of over 65% in size. The essentials:
as §3

A short description of test [13]: qHTS of pediatric cancer cell lines to identify multiple opportunities for drug repurposing: Primary screen for OHS-50 cells (AID 1347103). Further: nearly all actives have a fitted effect of over 40% in size. Further: potency means the concentration at half of the fitted maximal effect. The essentials: as §3
Test [14] in a line: qHTS of pediatric cancer cell lines to identify multiple opportunities for drug repurposing: Primary screen for RD cells (AID 1347104). Further: nearly all actives have a fitted effect of over 55% in size. Further: potency means the concentration at half of the fitted maximal effect. The essentials:
as §2

Test [15] in a line: qHTS of pediatric cancer cell lines to identify multiple opportunities for drug repurposing: Primary screen for MG 63 (6-TG R) cells (AID 1347105). Further: nearly all actives have a fitted effect of over 50% in size. Further: potency means the concentration at half of the fitted maximal effect. The essentials:
as §2

Test [16] can be described thus: qHTS of pediatric cancer cell lines to identify multiple opportunities for drug repurposing: Primary screen for NB-EBc1 cells (AID 1347095). Further: potency means the concentration at half of the fitted maximal effect. The essentials: as §2
A short description of test [17]: qHTS of pediatric cancer cell lines to identify multiple opportunities for drug repurposing: Primary screen for A673 cells (AID 1347092). Further: nearly all actives have a fitted effect of over 45% in size. The essentials: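 48 h compound exposure, A673, 500-1,000 cells/well, 37 degrees C/5% CO2. MIPE: 11-point, 0.78 nM-46 µM; NPC: 8-point, 0.59 nM-46 µM (final). Readout CellTiter-Glo luminescence after 15 min RT.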

Structures are written as SMILES. “And” between values parts separate entries of the source, which are not always exact repeats. Equal entries are not always repeated. Records with an inconclusive call do not appear. The source made the active and inactive calls. The call rests on the fitted dose curve; in most records, active means well fitted curve in the direction sought with a large enough effect; inconclusive means small, poorly fitted or top-dose-only effect, or another doubt; inactive means no such curve, though single readings can be large; an effect the other way counts as inactive or inconclusive. Non-standard residues stand in square brackets, D forms with d. Residues, ends and D or L forms follow the SMILES beside them. Peptide text beside a SMILES is read from it. *: point of attachment. Sta = CC(C)C[C@H](N)[C@@H](O)CC(=O)O; Isovaleryl = CC(C)CC(=O)*

On to `CC(C)CC(=O)N[C@H](C(=O)N[C@H](C(=O)N[C@@H](CC(C)C)[C@@H](O)CC(=O)N[C@@H](C)C(=O)N[C@@H](CC(C)C)[C@@H](O)CC(=O)O)C(C)C)C(C)C` (Isovaleryl-VV[Sta]A[Sta]-OH), for which the Potency result in test [1], in test [2], in test [3], in [4], in test [5] and in test [6] was “inactive” throughout. Besides, the Potency entry in [7], in test [8], in test [9], in [10], in test [11] and in [12] was “inactive” throughout. For the same compound, the Potency entry in test [13], in [14] and in test [15] was “inactive” throughout.

In the case of `Cc1cc(=O)c2c(O)c3c(O)cc(=O)c4c3c3c(cc(O)c1c23)C(C)(C)C=4O`, the Potency result in test [1], in test [8] and in test [12] was “inactive” throughout. Moreover, the Potency was 1.16 µM (active) and 18.7 µM (active) in test [2]; 0.332 µM (active) in test [3]; 1.3 µM (active) and 1.48 µM (active) in test [4]; 1.69 µM (active) and 6.85 µM (active) in test [5]; 5.8 µM (active) and 418 nM (active) in test [16]; 1.46 µM (active) and 2.09 µM (active) in [7]. The Potency in [9] was 1.16 µM (active) and 2.35 µM (active); in test [10] it was 2.59 µM (active) and 5.26 µM (active); in test [13], 1.51 µM (active) and 2.43 µM (active); in test [14] it was 2.06 µM (active) and 3.72 µM (active); in test [15] it was 920 nM (active) and 4.69 µM (active).

As for `Clc1ccc(C(Cn2ccnc2)OCc2ccc(Sc3ccccc3)cc2)c(Cl)c1` (stereo unspecified), the Potency result in test [1], in test [2], in test [3], in test [5], in test [16] and in test [6] was “inactive” in each case. Besides, the Potency result in [11], in [12] and in test [13] was “inactive” in each case.

Take `O=C(O)c1cccc(-c2noc(-c3ccccc3F)n2)c1`: the Potency result in [1], in [2], in test [3], in [17], in test [6] and in [7] was “inactive” each time. In addition, the Potency entry in [8], in [10], in test [11], in [12], in test [13] and in test [14] was “inactive” each time. The Potency result in test [15] was “inactive”.

Regarding `CN(C)c1ccc(O)c2c1C[C@H]1C[C@H]3[C@H](N(C)C)C(=O)C(C(N)=O)=C(O)[C@@]3(O)C(=O)C1=C2O`, the Potency entry in test [1], in test [2], in test [3], in test [16], in [7] and in [8] was “inactive” in each case. Also, the Potency entry in test [9], in [12], in test [13] and in test [14] was “inactive” throughout.

For `Cc1ccc(C)c(OCCCC(C)(C)C(=O)O)c1`, the Potency entry in [1], in test [2], in [3], in [5], in [6] and in test [7] was “inactive” throughout. In addition, the Potency result in test [8], in test [10], in test [12] and in test [14] was “inactive” throughout.

As for `CC(=O)Nc1ccc(O)cc1`, the Potency entry in [1], in test [2], in test [17], in test [4], in test [5] and in [16] was “inactive” throughout. Moreover, the Potency result in test [6], in test [7], in test [8], in test [9], in test [10] and in test [11] was “inactive” each time. Besides, the Potency entry in test [12] and in test [14] was “inactive” each time.

For `Cc1ccc(S(=O)(=O)NC(=O)NN2CC3CCCC3C2)cc1` (stereo unspecified), the Potency result in test [1], in test [2], in test [3], in [4], in test [5] and in [16] was “inactive” each time. Moreover, the Potency entry in [9], in [11], in [12] and in test [15] was “inactive” in each case. Besides, the Potency in [7] was 7.5 µM (active) and 18.7 µM (active).

Take `O=C(NCCO[N+](=O)[O-])c1cccnc1`: the Potency result in test [1], in test [2], in [3], in [17], in test [5] and in test [6] was “inactive” in each case. Further, the Potency result in test [7], in [10], in test [11], in test [12], in [14] and in test [15] was “inactive” in each case.

Take `Cc1ccc(NC(=O)c2ccc(CN3CCN(C)CC3)cc2)cc1Nc1nccc(-c2cccnc2)n1`: the Potency result in test [1], in test [2], in [3], in test [4], in test [5] and in [16] was “inactive” in each case. Further, the Potency entry in [6], in test [7], in test [9], in test [10], in test [12] and in test [15] was “inactive” in each case. Moreover, the Potency in [8] was 34.4 µM (active).

For the compound `COc1cc(Nc2c(C#N)cnc3cc(OCCCN4CCN(C)CC4)c(OC)cc23)c(Cl)cc1Cl`, the Potency in [1] is 23.6 µM (active); in [2], 13.3 µM (active) and 23.5 µM (active); in test [3], 23.7 µM (active); in test [4], 2.11 µM (active) and 1.87 µM (active); in test [5] it was 17.4 µM (active); in [6], 21.1 µM (active). The Potency was 8.33 µM (active) in test [7]; 27.6 µM (active) in test [11]; 19.5 µM (active) and 2.17 µM (active) in test [13]; 15 µM (active) and 14.8 µM (active) in [14]. The Potency result in test [16] is “inactive”.

With `COC(=O)[C@H](Cc1ccccc1)NC(=O)[C@@H](N)CC(=O)O` (H-Asp-Phe-OMe), the Potency entry in [1], in test [2], in test [17], in test [4], in [5] and in test [16] was “inactive” in each case. Besides, the Potency result in test [6], in test [7], in test [8], in test [9], in [10] and in test [11] was “inactive” each time. Also, the Potency entry in test [12], in [14] and in test [15] was “inactive” throughout.

Turning to `COC(=O)C1=C(C)NC(C)=C(C(=O)OCCCN2CCC(c3ccccc3)(c3ccccc3)CC2)C1c1cccc([N+](=O)[O-])c1` (stereo unspecified), the Potency result in [1], in test [2], in test [3], in test [5], in test [9] and in [10] was “inactive” each time. Besides, the Potency entry in test [11], in test [12] and in test [14] was “inactive” throughout. The Potency in [4] was 23.7 µM (active); in test [8], 15.4 µM (active).

Take `N=C(N=C(N)N)N1CCOCC1`: the Potency result in test [1], in test [2], in test [3], in test [5], in test [16] and in test [7] was “inactive” throughout. The Potency entry in [9], in [10], in [11], in test [12], in [13] and in test [14] was “inactive” in each case. In addition, the Potency entry in test [15] was “inactive”.

For the compound `Clc1ccc(C(Cn2ccnc2)OCc2c(Cl)cccc2Cl)c(Cl)c1` (stereo unspecified), the Potency entry in test [1], in test [2], in test [3], in test [8], in test [12] and in test [15] was “inactive” in each case. Moreover, the Potency in test [13] is 19.5 µM (active) and 24.3 µM (active).

Turning to `COc1ccc(C2(C#N)CCC(C(=O)O)CC2)cc1OC1CCCC1` (stereo unspecified), the Potency entry in test [1], in test [2], in test [3], in test [5], in test [6] and in test [7] was “inactive” throughout. The Potency result in test [10], in [11], in [12], in test [14] and in [15] was “inactive” each time. The Potency was 16.6 µM (active) in test [4] and 11.8 µM (active) in test [9].
